Assay results as given in PubChem BioAssay (NCATS).
Several values for one entry are separate records, joined by “and”; a condition that tells them apart may be missing. Equal entries are not always repeated. Inconclusive results are not listed. Activity calls are given as the source filed them. Unless noted, the call rests on the fitted dose curve; in most records, active means well fitted curve in the direction sought with a large enough effect; inconclusive means small, poorly fitted or top-dose-only effect, or another doubt; inactive means no such curve, though single readings can be large; an effect the other way counts as inactive or inconclusive.

Experiments:
[1] = Validation of Assay for Modulators of Lamin A Splicing (AID 1459; active means well fitted curve in the direction sought with a large enough effect in the signal ratio; the % refers to the signal ratio;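 further: cells exposed to compound for two days before reading; 0% is about no effect; ratio rise marks activators and ratio drop marks inhibitors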)
Method in brief: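 Dual-reporter HeLa S3 line (lamin A-EGFP minigene, DsRed2) treated with compounds 48 hrs, 0.5% DMSO final. Endpoint: EGFP/DsRed2 total intensity ratio from laser-scanning microplate cytometry.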

[2] = biological target: DNA repair nuclease/redox regulator APEX1 (Homo sapiens) (UniProt P27695); experiment: qHTS Validation Assay for Inhibitors of the Human Apurinic/apyrimidinic Endonuclease 1 (APE1) (AID 1705;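 further: TAMRA fluorescence gain over two minutes as APE1 cuts a quenched THF abasic duplex; on the % scale 0 is the no-effect control and ±100 the full control effect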)
Method in brief: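 Substrate: 50 nM final fluorophore/quencher THF-abasic duplex. Enzyme preincubated with compounds 15 min, RT. Progress derived from fluorescence difference, third minus first kinetic read.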

[3] = Counterscreen for APE1 Inhibitors: Fluorescent Dye Displacement Validation Assay (AID 1707);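 further: plate controls were ThO with dsDNA and no compound for no effect and ThO without dsDNA for full effect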
Method in brief: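 Loss of Thiazole Orange fluorescence marks promiscuous DNA binders. The dye (250 nM) is mixed with 50 nM abasic-site dsDNA in pH7.5 Tris buffer containing MgCl2, then compounds are added and emission is read once.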

[4] = qHTS for differential inhibitors of proliferation of Plasmodium falciparum line 3D7 (AID 1876);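 further: parasite growth measured after three days of culture; 0% = vehicle wells and -100% = reference inhibitor wells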
[5] = qHTS for differential inhibitors of proliferation of Plasmodium falciparum line Dd2 (AID 1882); conditions: Potency: Plasmodium falciparum Dd2 proliferation inhibition;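 further: plate controls were DMSO vehicle for no effect and 0.29 µM artemisinin for full effect; nearly all actives have a fitted effect of over 65% in size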
Method in brief: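 SYBR Green DNA fluorescence (ex 485, em 535 nm) after overnight lysis quantifies parasite growth; compound exposure lasted 72 h at 37 C on infected red cells at 2.5% hematocrit, 0.3% parasitemia (final). Artemisinin 0.29 uM and vehicle wells define normalization.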

[6] = biological target: ATP-dependent DNA helicase Q1 (Homo sapiens) (UniProt P46063); experiment: qHTS Validation Assay for Inhibitors of RecQ-Like Dna Helicase 1 (RECQ1) (AID 2353);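 further: plate controls were DMSO vehicle for no effect and enzyme-free control for full effect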
Method in brief: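 RECQ1T1 50 nM; forked duplex (20 bp + 30-nt ss tails) 200 nM, ATP 2 mM final; pH 8.0, 2 mM MgCl2, 2.5 ug/ml poly(dI-dC); 15 min compound preincubation; discontinuous kinetic read over 2 h at RT.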

[7] = Validation screen for small molecules that induce DNA re-replication in MCF 10A normal breast cells (AID 463097); further: 0% is about no effect; nearly all actives have a fitted effect of over 60% in size
Method in brief: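 Following 48 hr compound incubation (37 C, 5% CO2), MCF 10A cells receive Hoechst for 40 min at 37 C. Nuclei are then scanned (excitation 405 nm, emission 500-530 nm) for total fluorescence intensity.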

[8] = Quantitative high throughput screen for delayed death inhibitors of the malarial parasite plastid, 96 hour incubation (AID 488745);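 further: luciferase-expressing P. falciparum in erythrocytes at 2% hematocrit and 0.1% parasitemia; on the % scale 0 is the no-effect control and ±100 the full control effect; nearly all actives have a fitted effect of over 70% in size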
Method in brief: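 Readout is firefly luciferase luminescence from an integrated reporter in P. falciparum; lower signal marks inhibited growth. Cultures at 2% hematocrit and 0.1% parasitemia were treated with compound across two generations (96 h, 37 C, 5% CO2).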

[9] = Quantitative high throughput screen for delayed death inhibitors of the malarial parasite plastid, 48 hour incubation (AID 488752); further: on the % scale 0 is the no-effect control and ±100 the full control effect; nearly all actives have a fitted effect of over 65% in size
Method in brief: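 First, compound was pinned into RPMI 1640 medium containing 0.5% Albumax. Next, reporter-parasite-infected erythrocytes were added to 2% hematocrit and 0.1% parasitemia. After 48 h at 37 C under 5% CO2, luciferase detection reagent was added and luminescence read.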

[10] = biological target: Thyrotropin receptor (Homo sapiens) (UniProt P16473); experiment: qHTS Assay for Antagonists of the Thyroid Stimulating Hormone Receptor (AID 488980); further: 0% is about no effect
Method in brief: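 Inhibition of TSH-stimulated cAMP accumulation was quantified by homogeneous time-resolved FRET in TSHR-transfected HEK293 cells. Agonist: TSH, 4 nM final (EC80).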

[11] = biological target: Galactokinase (Homo sapiens) (UniProt P51570); experiment: qHTS Validation Assay for Inhibitors of Human Galactokinase (GALK) (AID 493189); further: 0% is about no effect
Method in brief: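 Enzyme activity is inferred from ATP consumption: human GALK phosphorylates galactose (100 uM) using 35 uM ATP for 1 h at room temperature, and luciferase-based Kinase-Glo Plus reports unconsumed ATP.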

[12] = qHTS Assay for Lipid Storage Modulators (AID 1519; calls by dose curve; on activity change, negative = inhibition: on the % scale 0 is the no-effect control and ±100 the full control effect); conditions: Drosophila S3 cells, BODIPY lipid droplet/cell ratio, laser cytometry, cells loaded with oleic acid; for activity change, negative = inhibition: at 57.5 µM (top of the series)
Method in brief: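 Cells seeded at 5,000 per well were treated with compounds over a concentration series and loaded with oleic acid (400 uM, as added). Lipid droplet fluorescence (488 nm excitation, 500-530 nm channel) was read by laser-scanning cytometry and normalized to 20 uM Triacsin C.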

[13] = biological target: Endonuclease 4 (Escherichia coli (strain K12)) (UniProt P0A6C1); experiment: Counterscreen for APE1 Inhibitors: qHTS Validation Assay for Inhibitors of Endonuclease IV (AID 1708); further: on the % scale 0 is the no-effect control and ±100 the full control effect
Method in brief: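 Enzyme (2 nM) + compound, 15 min RT; add 50 nM TAMRA/BHQ-2 THF-site dsDNA; kinetic read ex525/em598, 3 reads/60 s; activity = read 3 − read 1. Buffer Tris pH 7.5, 50 mM NaCl, 2 mM MgCl2, DTT, Tween-20.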

[14] = biological target: Ferritin light chain (Equus caballus) (UniProt P02791); experiment: qHTS Validation Assay for Identification of Novel General Anesthetics (AID 2323); further: on the % scale 0 is the no-effect control and ±100 the full control effect
Method in brief: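 Normalized fluorescence response, scaled between free 1-AMA and 1-AMA/apoferritin complex, fitted to a four-parameter Hill equation for concentration-effect values. Binding mix: 10 uM horse-spleen apoferritin, 50% saturated 1-AMA in PBS; read 380/535 nm after 10 min.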

[15] = biological target: M-phase phosphoprotein 8 (Homo sapiens) (UniProt Q99549); experiment: qHTS Validation Assay for Inhibitors for MPP8 Chromodomain Interactions with Methylated Histone Tails (AID 488949);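 further: 50 nM MPP8 with 50 nM peptide preformed then compounds added for 30 min; AlphaScreen signal from MPP8 chromodomain bound to biotinylated H3K9me3 peptide; top concentration of the series differs between compounds; on the % scale 0 is the no-effect control and ±100 the full control effect; nearly all actives have a fitted effect of over 55% in size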
Method in brief: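 Chemiluminescent proximity assay: histidine-tag capture via nickel acceptor beads, biotin peptide via streptavidin donor beads. Protein and peptide each at 50 nM, pH 7.4, with 30 min incubations at room temperature for complex formation, compound exposure and bead binding.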

[16] = biological target: Thyrotropin-releasing hormone receptor (Homo sapiens) (UniProt P34981); experiment: qHTS for Small Molecule Agonists and Allosteric Enhancers of Human TRH Receptor: Validation Screen for Agonists (AID 493127;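 active means calcium activation more than 3 SD above the typical response in the agonist read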;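 further: intracellular calcium rise by fluo-8 fluorescence before TRH EC20 addition; 0% is about no effect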); conditions: TRH receptor agonist cell assay; at 2 µM; stronger effect = higher value
Method in brief: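 Compounds are added by online pintool to dye-loaded TRHR cells while fluorescence is recorded every second. A rise in calcium signal during the agonist read marks activation; a later 10 nM TRH addition (EC20) serves the separate enhancer mode.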

[17] = biological target: Voltage-gated inwardly rectifying potassium channel KCNH2 (Homo sapiens) (UniProt Q12809); experiment: qHTS Assay for Small Molecule Inhibitors of the Human hERG Channel Activity (AID 588834);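 further: top concentration of the series differs between compounds; on the % scale 0 is the no-effect control and ±100 the full control effect; lower thallium flux fluorescence means stronger hERG block; nearly all actives have a fitted effect of over 50% in size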
Method in brief: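 Homogeneous FluxOR thallium flux assay using hERG-expressing U2OS cells (BacMam). Compound treatment about 10 minutes preceded stimulation; reduced fluorescence taken as channel block.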

[18] = biological target: Transient receptor potential cation channel subfamily V member 1 (Homo sapiens) (UniProt Q8NER1); experiment: HTS Assay for Compounds that Act as Enhancers of the Vanilloid Receptor 1 (AID 488979); further: 0% is about no effect
Method in brief: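 TRPV1-expressing cells loaded with Fluo-8 calcium dye; compounds added and calcium influx read kinetically for 3 min (agonist phase), then capsaicin at EC20 added and read 2 min more for enhancement. Fluorescence ex 480/em 520 nm.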

[19] = measured here: cell count channel max response
[20] = measured here: lipid channel max response

Sequence of Galactokinase (Homo sapiens) (P51570 whole entry, looked up): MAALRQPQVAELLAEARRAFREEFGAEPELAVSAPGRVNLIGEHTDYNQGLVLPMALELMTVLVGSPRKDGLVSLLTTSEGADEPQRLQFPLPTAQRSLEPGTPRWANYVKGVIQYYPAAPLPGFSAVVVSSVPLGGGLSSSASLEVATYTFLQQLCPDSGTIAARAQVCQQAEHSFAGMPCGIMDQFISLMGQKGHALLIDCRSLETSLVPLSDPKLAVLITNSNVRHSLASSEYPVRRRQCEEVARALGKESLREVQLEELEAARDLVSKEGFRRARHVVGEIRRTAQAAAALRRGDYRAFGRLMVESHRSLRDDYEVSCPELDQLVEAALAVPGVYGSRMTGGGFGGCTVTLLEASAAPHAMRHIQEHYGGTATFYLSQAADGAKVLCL
Sequence of M-phase phosphoprotein 8 (Homo sapiens) (Q99549 whole entry, looked up): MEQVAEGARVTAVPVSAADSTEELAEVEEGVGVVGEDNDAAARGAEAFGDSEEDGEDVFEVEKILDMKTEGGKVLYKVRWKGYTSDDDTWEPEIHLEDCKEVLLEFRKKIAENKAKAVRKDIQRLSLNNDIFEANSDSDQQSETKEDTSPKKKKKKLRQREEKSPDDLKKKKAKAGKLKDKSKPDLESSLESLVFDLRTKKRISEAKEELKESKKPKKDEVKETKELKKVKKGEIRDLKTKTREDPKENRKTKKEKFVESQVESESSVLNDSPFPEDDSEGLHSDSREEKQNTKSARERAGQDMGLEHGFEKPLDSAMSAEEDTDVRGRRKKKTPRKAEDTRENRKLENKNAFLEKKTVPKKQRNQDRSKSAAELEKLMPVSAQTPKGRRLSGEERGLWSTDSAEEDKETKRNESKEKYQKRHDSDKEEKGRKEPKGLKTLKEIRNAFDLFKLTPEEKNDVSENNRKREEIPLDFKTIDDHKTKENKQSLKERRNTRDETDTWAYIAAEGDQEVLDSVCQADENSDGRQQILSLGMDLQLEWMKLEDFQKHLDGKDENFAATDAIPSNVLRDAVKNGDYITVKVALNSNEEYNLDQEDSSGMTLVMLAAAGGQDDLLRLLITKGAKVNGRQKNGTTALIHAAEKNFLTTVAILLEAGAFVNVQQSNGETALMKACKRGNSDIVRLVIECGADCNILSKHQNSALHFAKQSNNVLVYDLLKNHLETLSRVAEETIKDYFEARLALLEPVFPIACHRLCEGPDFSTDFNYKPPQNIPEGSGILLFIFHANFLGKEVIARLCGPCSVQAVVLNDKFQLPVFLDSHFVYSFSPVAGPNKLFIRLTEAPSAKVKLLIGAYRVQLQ
Sequence of ATP-dependent DNA helicase Q1 (Homo sapiens) (P46063 whole entry, looked up): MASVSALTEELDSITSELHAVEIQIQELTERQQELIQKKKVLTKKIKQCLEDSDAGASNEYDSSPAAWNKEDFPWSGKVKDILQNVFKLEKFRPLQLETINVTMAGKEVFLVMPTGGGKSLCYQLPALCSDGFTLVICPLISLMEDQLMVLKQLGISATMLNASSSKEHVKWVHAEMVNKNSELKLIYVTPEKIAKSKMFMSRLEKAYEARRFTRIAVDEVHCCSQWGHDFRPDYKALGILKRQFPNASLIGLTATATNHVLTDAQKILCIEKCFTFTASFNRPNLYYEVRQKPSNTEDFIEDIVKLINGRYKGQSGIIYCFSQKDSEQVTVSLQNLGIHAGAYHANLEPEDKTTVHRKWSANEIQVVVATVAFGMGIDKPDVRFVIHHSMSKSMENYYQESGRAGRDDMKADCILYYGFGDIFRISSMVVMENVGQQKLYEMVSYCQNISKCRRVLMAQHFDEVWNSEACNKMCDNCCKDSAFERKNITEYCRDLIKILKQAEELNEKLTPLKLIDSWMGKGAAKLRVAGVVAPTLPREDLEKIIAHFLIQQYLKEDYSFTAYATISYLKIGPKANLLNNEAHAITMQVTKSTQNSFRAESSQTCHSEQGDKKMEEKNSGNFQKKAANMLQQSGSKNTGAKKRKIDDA
Sequence of DNA repair nuclease/redox regulator APEX1 (Homo sapiens) (P27695 whole entry, looked up): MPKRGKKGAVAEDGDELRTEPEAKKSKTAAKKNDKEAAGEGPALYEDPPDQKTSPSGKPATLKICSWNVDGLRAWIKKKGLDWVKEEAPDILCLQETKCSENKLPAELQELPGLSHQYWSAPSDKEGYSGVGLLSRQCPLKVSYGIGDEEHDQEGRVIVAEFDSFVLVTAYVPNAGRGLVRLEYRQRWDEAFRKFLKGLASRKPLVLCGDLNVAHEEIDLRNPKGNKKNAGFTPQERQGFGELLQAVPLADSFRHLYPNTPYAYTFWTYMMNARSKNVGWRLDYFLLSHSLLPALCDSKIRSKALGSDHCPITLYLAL
Sequence of Thyrotropin receptor (Homo sapiens) (P16473 whole entry, looked up): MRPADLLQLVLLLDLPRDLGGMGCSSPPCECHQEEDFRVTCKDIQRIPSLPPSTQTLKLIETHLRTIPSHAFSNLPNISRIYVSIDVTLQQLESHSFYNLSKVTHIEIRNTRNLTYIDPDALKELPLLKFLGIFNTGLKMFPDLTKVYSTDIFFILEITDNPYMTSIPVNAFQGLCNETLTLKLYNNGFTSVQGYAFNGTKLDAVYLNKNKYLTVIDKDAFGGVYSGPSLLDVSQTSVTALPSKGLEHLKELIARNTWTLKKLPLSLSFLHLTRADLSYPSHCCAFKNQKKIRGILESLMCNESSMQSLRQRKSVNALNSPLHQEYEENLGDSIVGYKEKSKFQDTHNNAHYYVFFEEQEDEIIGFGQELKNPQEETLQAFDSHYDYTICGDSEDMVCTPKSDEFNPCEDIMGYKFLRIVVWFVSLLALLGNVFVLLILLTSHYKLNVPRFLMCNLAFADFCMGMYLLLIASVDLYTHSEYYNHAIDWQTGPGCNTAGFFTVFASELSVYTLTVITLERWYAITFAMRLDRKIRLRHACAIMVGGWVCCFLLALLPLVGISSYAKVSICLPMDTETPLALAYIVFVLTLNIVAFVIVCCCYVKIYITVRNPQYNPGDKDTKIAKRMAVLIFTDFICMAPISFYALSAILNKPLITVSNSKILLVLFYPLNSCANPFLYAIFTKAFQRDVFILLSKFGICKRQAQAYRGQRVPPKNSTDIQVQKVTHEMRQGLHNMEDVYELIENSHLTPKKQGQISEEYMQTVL
Sequence of Thyrotropin-releasing hormone receptor (Homo sapiens) (P34981 whole entry, looked up): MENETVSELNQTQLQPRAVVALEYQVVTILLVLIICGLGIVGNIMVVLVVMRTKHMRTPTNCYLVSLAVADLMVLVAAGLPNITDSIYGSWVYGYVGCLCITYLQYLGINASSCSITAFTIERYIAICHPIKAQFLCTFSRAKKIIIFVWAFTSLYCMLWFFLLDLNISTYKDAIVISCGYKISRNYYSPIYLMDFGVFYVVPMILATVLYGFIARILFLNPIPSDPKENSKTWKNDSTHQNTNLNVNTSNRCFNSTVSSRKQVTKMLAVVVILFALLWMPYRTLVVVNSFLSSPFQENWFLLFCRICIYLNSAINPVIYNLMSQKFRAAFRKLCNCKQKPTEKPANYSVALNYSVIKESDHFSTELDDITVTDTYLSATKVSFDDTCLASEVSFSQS
Sequence of Transient receptor potential cation channel subfamily V member 1 (Homo sapiens) (Q8NER1 whole entry, looked up): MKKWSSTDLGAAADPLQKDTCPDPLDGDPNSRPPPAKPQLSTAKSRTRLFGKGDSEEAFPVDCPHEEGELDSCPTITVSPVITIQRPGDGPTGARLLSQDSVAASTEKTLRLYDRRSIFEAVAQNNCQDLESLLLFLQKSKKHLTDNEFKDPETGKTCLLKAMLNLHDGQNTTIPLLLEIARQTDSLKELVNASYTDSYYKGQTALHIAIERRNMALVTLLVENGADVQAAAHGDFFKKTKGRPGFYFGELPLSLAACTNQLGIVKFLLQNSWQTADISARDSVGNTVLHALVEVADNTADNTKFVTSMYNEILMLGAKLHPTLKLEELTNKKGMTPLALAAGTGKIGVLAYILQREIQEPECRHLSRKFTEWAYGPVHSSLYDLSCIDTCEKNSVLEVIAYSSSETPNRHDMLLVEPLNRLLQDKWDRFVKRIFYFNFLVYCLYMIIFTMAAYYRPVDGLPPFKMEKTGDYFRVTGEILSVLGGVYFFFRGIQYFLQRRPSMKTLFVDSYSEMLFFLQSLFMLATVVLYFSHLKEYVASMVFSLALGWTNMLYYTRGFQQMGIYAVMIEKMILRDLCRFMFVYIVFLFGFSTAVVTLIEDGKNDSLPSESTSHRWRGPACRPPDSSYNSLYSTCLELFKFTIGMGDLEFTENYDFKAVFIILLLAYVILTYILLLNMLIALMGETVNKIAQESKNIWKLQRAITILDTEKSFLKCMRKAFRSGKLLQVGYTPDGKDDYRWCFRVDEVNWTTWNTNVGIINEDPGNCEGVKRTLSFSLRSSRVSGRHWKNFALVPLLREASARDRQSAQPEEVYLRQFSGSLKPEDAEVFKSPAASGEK
Sequence of Ferritin light chain (Equus caballus) (P02791 2-175 limits assumed): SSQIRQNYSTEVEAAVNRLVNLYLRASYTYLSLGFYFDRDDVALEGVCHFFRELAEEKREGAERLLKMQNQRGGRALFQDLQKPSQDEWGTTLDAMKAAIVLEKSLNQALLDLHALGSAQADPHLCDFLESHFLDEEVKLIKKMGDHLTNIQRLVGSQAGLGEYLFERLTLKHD

CN1C2CC(OC(=O)C(CO)c3ccccc3)CC1C1OC12 (stereo not given)
inactive: outcome [1] | Potency [2] | Potency [3] | Potency [4] | Potency [5] | Potency [6] | outcome [7] | Potency [8] | Potency [9] | outcome [10] | outcome [11]

CNC(=O)[C@H]1O[C@@H](n2cnc3c(NCc4cccc(I)c4)ncnc32)[C@H](O)[C@H]1O
inactive: outcome [1] | activity change, negative = inhibition [12] 1.11% | Potency [2] | Potency [3] | outcome [13] | Potency [5] | outcome [14] | Potency [6] | outcome [7] | Potency [8] | Potency [9] | Potency [15] | outcome [10] | activation [16] 1.38% | outcome [11] | Potency [17]
54.7%: max response [12, 19]
56.8%: max response [12, 20]

C[C@]12CCC(=O)C=C1CC[C@@H]1C2[C@@H](O)C[C@@]2(C)[C@H]1CC[C@]2(O)C(=O)CO (stereo not given in full)
2.14% and 9.17%: max response [12, 20]
inactive: outcome [1] | activity change, negative = inhibition [12] 0.0073% and -1.01% | Potency [2] | Potency [3] | outcome [13] | Potency [4] | Potency [5] | outcome [14] | Potency [6] | outcome [7] | Potency [8] | Potency [9] | Potency [15] | outcome [18] | outcome [10] | activation [16] 1% | outcome [11] | Potency [17]
2.28% and 8.51%: max response [12, 19]

NC(=O)C1=CN(C2OC(COP(=O)(O)OP(=O)(O)OC[C@H]3O[C@@H](n4cnc5c(N)ncnc54)[C@H](OP(=O)(O)O)[C@H]3O)C(O)C2O)C=CC1 (stereo not given in full)
-21.9%: max response [12, 20]
inactive: outcome [1] | activity change, negative = inhibition [12] -2.12% | Potency [2] | Potency [3] | outcome [13] | Potency [4] | Potency [5] | outcome [14] | Potency [6] | outcome [7] | Potency [8] | Potency [9] | Potency [15] | outcome [18] | outcome [10] | activation [16] -0.125% | outcome [11] | Potency [17]
-24.1%: max response [12, 19]

OC[C@H]1O[C@@H](n2cnc3c(Nc4ccccc4)ncnc32)[C@H](O)[C@H]1O
inactive: outcome [1] | Potency [2] | Potency [3] | outcome [13] | Potency [4] | Potency [5] | outcome [14] | Potency [6] | outcome [7] | Potency [9] | Potency [15] | outcome [18] | outcome [10] | activation [16] 0.188% | outcome [11] | Potency [17]
